Bioassay records as filed in PubChem.
L3MBTL1 block: qHTS Assay for the Inhibitors of L3MBTL1. Lethal(3)malignant brain tumor-like protein 1 (Homo sapiens), Q9Y468. AlphaScreen L3MBTL1–H3K9me1 peptide binding. Potency, µM (series often up to 57.1 µM), without a hit: at the top dose activity, negative = inhibition, actives largely listed as inhibitors. 0.66% of 230,000 active. AID 485360, 2010; further: on the % scale 0 is the no-effect control and ±100 the full control effect; nearly all actives have a fitted effect of over 60% in size
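L3MBTL1 (50 nM) pre-complexed 30 min with biotinylated H3(1-15)K9me1 peptide (75 nM), then compounds added for 30 min at room temperature; AlphaScreen streptavidin donor/nickel chelate acceptor beads (10 ug/mL final) read after 30 min dark incubation.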
HP1b chromo inh: HTS for Inhibitors of HP1-beta Chromodomain Interactions with Methylated Histone Tails. Chromobox protein homolog 1 (Homo sapiens), P83916. AlphaScreen HP1-beta / biotin-H3K9me3 peptide binding. Potency, µM (top dose mostly 114 µM), for inactives: at the highest dose activity change, negative = inhibition, actives largely listed as inhibitors. 0.56% of 390,000 active; further: nearly all actives have a fitted effect of over 70% in size
Target sequence (P83916 whole entry, looked up): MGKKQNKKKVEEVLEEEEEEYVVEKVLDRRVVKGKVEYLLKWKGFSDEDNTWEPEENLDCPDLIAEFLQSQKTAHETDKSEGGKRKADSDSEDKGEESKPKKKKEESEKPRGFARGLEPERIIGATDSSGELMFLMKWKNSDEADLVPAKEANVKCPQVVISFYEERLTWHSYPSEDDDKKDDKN
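HP1-beta protein (50 nM final) preincubated 30 min at room temperature with biotinylated H3(1-18)K9me3 peptide (50 nM) in PBS pH 7.4, 0.01% Tween-20, then compound added for 30 min. AlphaScreen streptavidin donor/nickel chelate acceptor beads (10 ug/mL final), 30 min dark, luminescence read.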
G9a block: qHTS Assay for Inhibitors of Histone Lysine Methyltransferase G9a. G9a H3K9 monomethylation, AlphaScreen, 2 h. AID 504332, 2011. Histone-lysine N-methyltransferase EHMT2 (Homo sapiens), Q96KQ7. 8.8% of 350,000 active. Potency, µM (series often up to 102 µM), inactives show at the highest dose activity, negative = inhibition, usual class: inhibitors; further: on the % scale 0 is the no-effect control and ±100 the full control effect; nearly all actives have a fitted effect of over 75% in size
Target sequence (Q96KQ7 913-1193 limits assumed): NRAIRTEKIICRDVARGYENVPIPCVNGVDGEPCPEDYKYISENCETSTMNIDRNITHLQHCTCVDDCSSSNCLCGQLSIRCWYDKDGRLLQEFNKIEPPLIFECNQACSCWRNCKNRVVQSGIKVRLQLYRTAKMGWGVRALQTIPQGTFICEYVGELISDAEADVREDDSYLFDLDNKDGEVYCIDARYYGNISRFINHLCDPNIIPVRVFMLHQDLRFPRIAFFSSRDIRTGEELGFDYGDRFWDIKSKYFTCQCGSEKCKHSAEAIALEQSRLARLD
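Methyltransferase reactions run at room temperature for 2 h (20 nM enzyme, 500 nM biotin-H3K9 peptide, 20 uM SAM) after a 15 min compound preincubation; product detected by AlphaScreen beads and anti-H3K9me1 antibody.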
GLS inhibitor: qHTS for Inhibitors of Glutaminase (GLS); GLS enzymatic activity, qHTS titration; Glutaminase kidney isoform, mitochondrial (Homo sapiens), O94925; 0.21% of 410,000 active; AID 624170, 2012; Potency, µM (titrated, usually from 45.5 µM), without a hit: top-dose activity change, negative = inhibition, actives largely listed as inhibitors; further: on the % scale 0 is the no-effect control and ±100 the full control effect
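Two-point fluorescence kinetic (t0, 30 min RT) for hKGA; glutamate detected via glutamate oxidase–HRP–Amplex Red. Substrate: 1 mM L-glutamine solution; buffer 45 mM KH2PO4, pH 8.2.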
JMJD2A Tudor: qHTS Assay for Inhibitors of JMJD2A-Tudor Domain; Lysine-specific demethylase 4A (Homo sapiens), O75164; AlphaScreen JMJD2A-Tudor / H3K4me3 peptide binding; Potency, µM (top dose mostly 114 µM), for inactives: at the top dose activity change, negative = inhibition, actives largely listed as inhibitors; 4.4% of 390,000 active; AID 504339, 2011; further: on the % scale 0 is the no-effect control and ±100 the full control effect; nearly all actives have a fitted effect of over 50% in size
BAZ2B block: qHTS Assay for Inhibitors of BAZ2B | Bromodomain adjacent to zinc finger domain protein 2B (Homo sapiens), Q9UIF8 | AlphaScreen BAZ2B-H3K14Ac peptide displacement | Potency, µM (doses to about 114 µM), for the others: at the top dose activity change, negative = inhibition, actives largely listed as inhibitors | 4.4% of 360,000 active; further: on the % scale 0 is the no-effect control and ±100 the full control effect; nearly all actives have a fitted effect of over 60% in size
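AlphaScreen luminescence quantifies BAZ2B engagement of H3K14Ac peptide; the protein and biotinylated peptide are both at 50 nM final, buffer PBS pH 7.4 with 0.01% Tween-20, all steps at room temperature.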
Starred values were filed as active, the others as inactive; ? = inconclusive; / = no result shown; ! = a repeat was not active; [ ] = remark or other dose. Rows were chosen to be rich in hits. Some 10% of all compounds tested hit in one or more screens of this group. The call rests on the fitted dose curve; in most records, active means well fitted curve in the direction sought with a large enough effect; inconclusive means small, poorly fitted or top-dose-only effect, or another doubt; inactive means no such curve, though single readings can be large; an effect the other way counts as inactive or inconclusive. Potency means the concentration at half of the fitted maximal effect.

SMILES	L3MBTL1 block	HP1b chromo inh	G9a block	GLS inhibitor	JMJD2A Tudor	BAZ2B block
O=C(Cn1cnc2ccccc2c1=O)Nc1ccc(N2CCOCC2)cc1	-29%	1%	-28%	3%	-17%	-24%
O=C(c1cc(-c2ccco2)nc2ccccc12)N1CCN(c2ccc(F)cc2)CC1	-18%	-14%	?	1%	56µM*	50µM*
CCC(C(=O)N1CCN(c2cc(Cl)ccc2C)CC1)n1nc(C)c2sc3ccccc3c2c1=O (stereo not given)	/	27%	-34%[59 µM]	6%	2%	2%
COc1ccc(N(C(C)=O)S(=O)(=O)c2cc(OC)ccc2OC)cc1	-1%	21%	-7%[12.7 µM]	-1%	-12%	-3%
N#Cc1c(NC(=O)CSc2n[nH]c(Cc3ccccc3)n2)oc(-c2ccccc2)c1-c1ccccc1	-19%	-2%	3.5µM*	3%	?	-37%
C#CCOCCOCCOCCNc1nc(N2CCN(C(=O)CCCCCCCCCCNC(=O)Cn3cc(C[C@@H](C)O)nn3)CC2)nc(N2CCN(C(=O)CCCCCCCCCCNC(=O)[C@H](CCCCN)n3cc(C[C@@H](C)CC)nn3)CC2)n1	0%	?	-49%[12.7 µM]	?	79µM*	?
O=C(C1CCN(CC2CC=CCC2)CC1)N(CCc1ccccc1)Cc1ccccc1 (stereo not given)	0%	42%	45µM*	1%	?	79µM*
CCc1ccc2c(CN3CCC(C(=O)OC)CC3)cc(=O)oc2c1	/	45%	50µM*	3%	-14%	1%
CC1CCn2c(nc3cc(C(=O)NCc4ccccc4)ccc32)C1 (stereo not given)	/	29%[57 µM]	-2%[59 µM]	-14%	-7%	5%
COc1ccccc1-c1cc(C(F)(F)F)nc(S(C)(=O)=O)n1	/	90%	?	6%	-8%	-6%
Cn1c(=O)c(C#N)c(-c2ccc(F)cc2)c2cc(C(=O)c3cc(Cl)cc(Cl)c3O)cnc21	-3%	?	?	17%	45µM*	35µM*
CC(C)(C)C(=O)N1CCN(c2ccc(NC(=O)c3ccco3)cc2)CC1	/	0%	5%	41%	-8%	-14%
Cn1c2c(c3ccccc31)CCN=C2c1ccccc1	/	28%	/	-9%	-15%	/
CCOC(=O)c1nnn(-c2nc(N3CCCC3)nc(N3CCCC3)n2)c1-c1ccccc1	3%	-6%	1%[59 µM]	-3%	79µM*	-3%
COc1cc(C2c3c(oc4ccccc4c3=O)C(=O)N2c2nnc(C(C)C)s2)cc(OC)c1OC (stereo not given)	/	16%	5%[59 µM]	0%	-13%	-3%
Oc1ccc(Br)cc1/C=N/N1CCCCC1	-3%	-6%	11µM*	16%	-27%	-5%
CCc1ccc(N=C2NC(=O)/C(=C/c3cc(OC)c(O)c(OC)c3)S2)cc1	-5%	12%	?	0%	-22%	?
O=C(O)CC(NC(=O)C1c2ccccc2Oc2ccccc21)c1ccc(Cl)cc1 (stereo not given)	-3%	19%	11µM*	-3%	-36%	-7%
CC(C)=CCc1c2c(c(O)c3c(=O)c4c(oc13)-c1cc(O)c(O)cc1OC4C=C(C)C)C=CC(C)(C)O2 (stereo not given)	/	?	/	4%	35µM*	/
Cc1ccc(Nc2nc(C(=O)N3CCC(C(=O)NC(C)C)CC3)cs2)cc1	/	17%	?	15%	-16%	-21%
COc1ccc(CC(=O)Nc2ccc(N3CCCC3)c(C)c2)cc1	/	?	8.9µM*	-10%	?	?
COc1cc(C(CC(=O)NCc2ccccc2)N2Cc3ccccc3C2=O)cc(OC)c1OC (stereo not given)	/	45%	?	4%	-6%	-3%
Cc1cccc(N=Nc2c(C)c(C#N)c(O)[nH]c2=O)c1	-5%	3%	50µM*	19%	-34%	-33%
Cc1c(NC(=O)Nc2ccc(Br)cc2F)sc2nc3n(c(=O)c12)CCC(C)CC3 (stereo not given)	/	37%	0%[59 µM]	-19%	0%	2%
Cc1ccc(CNC(=O)c2cc3cc(C)ccc3n2C)cc1	/	27%	?	1%	-5%	-6%
SMILES	L3MBTL1 block	HP1b chromo inh	G9a block	GLS inhibitor	JMJD2A Tudor	BAZ2B block
COc1cc(S(=O)(=O)N(Cc2cccnc2)Cc2ccco2)ccc1-n1cnnn1	-8%	-1%	5.6µM*	-9%	28µM*	56µM*
COCCn1c(=O)c(-c2ccc(OC)cc2)nc2cnc(N3CCN(C)CC3)nc21	/	/	8%[0.501 µM]	/	/	/
COc1ccc(C(=O)C2CCCN(C(=O)c3noc4c3CCCC4)C2)cc1F (stereo not given)	-4%	55%	-25%	-12%	-3%	-2%
Cc1ccccc1CSc1ncc(Cl)c(C(=O)Nc2nc3ccc(F)cc3s2)n1	/	8%	-18%[59 µM]	-12%	-17%	1%
CCOC(=O)c1c(-c2ccc(F)cc2)csc1NC(=O)CCN1CCOCC1	-10%	?	8.9µM*	0%	1.8µM*	40µM*
COc1cccc(CNc2ccc([N+](=O)[O-])cc2C)c1	-18%	27%	/	-9%	-29%	-29%
O=[N+]([O-])c1cccc(/C=N\N2CCN(Cc3ccccc3Cl)CC2)c1	-22%	?	10µM*	-3%	45µM*	35µM*
CCOC(=O)c1c(-c2ccccc2)csc1NC(=O)c1cc(-c2cccc(Cl)c2)on1	/	-21%	8.9µM*	2%	-14%	7%
COc1cn(-c2ccccc2)nc1C(=O)Nc1ccc(C)cc1Cl	/	23%	?	-3%	?	79µM*
CCOc1ccccc1CNC(=O)CSc1n[nH]c(-c2ccccc2)n1	/	31%[57 µM]	4%[59 µM]	5%	-17%	1%
NC(=O)c1ccsc1NC(=O)c1ccc2c(c1)CCCC2	-4%	43%	9%	-1%	-14%	-5%
CC(C(=O)O)n1nc2ccccc2n1 (stereo not given)	4%	26%	-44%[59 µM]	-2%	-23%	?
CCC(C)C(C(=O)OCC[N+](C)(CC)CC)c1ccccc1 (stereo not given)	/	/	/	-1%	/	/
COCCn1c(C)cc(O)c(C(c2ccccc2Cl)N2CCCCC2)c1=O (stereo not given)	/	36%[57 µM]	-1%[59 µM]	3%	4%	1%
O=C(N/N=C/c1cccnc1)c1ccc(NC(=O)c2cccc(Cl)c2)cc1	/	?	32µM*	5%	-30%	-25%
COc1ccc(C2C3=C(N=C4SCC(=O)N42)c2ccccc2CC3)cc1OC (stereo not given)	-6%	-6%	40µM*	-4%	?	-8%
COc1cccc([C@@H]2CC=C(C(=O)O)[C@H](c3ccc(C)cc3)N2S(=O)(=O)c2ccc(C)cc2)c1	2%	33%	/	3%	-5%	/
